Measured values taken from PubChem BioAssay AID1159580 (chemical genetic matrix, 2015).
Screen size: about 5,500 compounds; about 2,000 (36%) were called active. Inconclusive results (about 18%) are left out. Rule as the data show it: active = normalized growth mostly below about 0.91 (no sharp cut-off); inconclusive = no clear call, values can overlap the other calls; inactive = mostly above about 0.92. This is one part of the list.

Assay: chemical genetic growth profiling, strain panel (AID 1159580);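 also: tested at 20 µM; growth read once vehicle control cultures reached saturation at 30 °C; 1 = growth at the plate median or of vehicle wells; lower values mean less growth of the strain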
Details: growth OD

Measured: normalized growth

CC1(C)C(=O)[C@@H]2C[C@@]3(O)C4=CC(=O)O[C@@H](c5ccoc5)[C@]4(C)CCC3[C@@](C)(C2=O)[C@H]1CC(=O)O (some centres not stated)
inactive: S. cerevisiae deletion strains, locus YJR066W, strain TOR1, hits give low values 0.941 | S. cerevisiae deletion strains, locus YKL009W, strain mrt4, hits give low values 0.998 | S. cerevisiae deletion strains, locus YKL068W, hits give low values 1 | S. cerevisiae deletion strains, locus YKL085W, strain MDH1 (second series), hits give low values 0.99 | S. cerevisiae deletion strains, locus YKL085W, strain MDH1, hits give low values 0.99 | S. cerevisiae deletion strains, locus YKL160W, strain elf1, hits give low values 1.01 | S. cerevisiae deletion strains, locus YKR001C, strain vps1, hits give low values 0.992 | S. cerevisiae deletion strains, locus YKR026C, strain gcn3, hits give low values 1.01 | S. cerevisiae deletion strains, locus YKR091W, strain srl3, hits give low values 1 | S. cerevisiae deletion strains, locus YLL001W, strain dnm1, hits give low values 1.01 | S. cerevisiae deletion strains, locus YLL026W, hits give low values 1.01 | S. cerevisiae deletion strains, locus YLL041C, strain sdh2, hits give low values 1.01 | S. cerevisiae deletion strains, locus YLR027C, strain aat2, hits give low values 1.01 | S. cerevisiae deletion strains, locus YLR039C, strain RIC1, hits give low values 1.1 | S. cerevisiae deletion strains, locus YLR058C, strain SHM2, hits give low values 1.01 | S. cerevisiae deletion strains, locus YLR102C, strain apc9, hits give low values 0.997 | S. cerevisiae deletion strains, locus YLR113W, strain HOG1, hits give low values 0.986 | S. cerevisiae deletion strains, locus YLR221C, strain rsa3, hits give low values 1.01 | S. cerevisiae deletion strains, locus YLR258W, strain gsy2, hits give low values 0.996 | S. cerevisiae deletion strains, locus YLR262C, strain YPT6 (second series), hits give low values 1.01 | S. cerevisiae deletion strains, locus YLR262C, strain YPT6, hits give low values 1.08 | S. cerevisiae deletion strains, locus YLR268W, strain sec22, hits give low values 1 | S. cerevisiae deletion strains, locus YLR320W, strain mms22, hits give low values 0.995 | S. cerevisiae deletion strains, locus YLR330W, strain CHS5, hits give low values 1 | S. cerevisiae deletion strains, locus YLR342W, strain FKS1, hits give low values 0.997 | S. cerevisiae deletion strains, locus YLR357W, strain rsc2, hits give low values 1 | S. cerevisiae deletion strains, locus YLR370C, strain arc18, hits give low values 1.01 | S. cerevisiae deletion strains, locus YLR371W, strain rom2, hits give low values 1.01 | S. cerevisiae deletion strains, locus YLR384C, strain iki3, hits give low values 0.992 | S. cerevisiae deletion strains, locus YLR418C, strain cdc73, hits give low values 1 | S. cerevisiae deletion strains, locus YML016C, strain PPZ1, hits give low values 1 | S. cerevisiae deletion strains, locus YML032C, strain rad52, hits give low values 0.983 | S. cerevisiae deletion strains, locus YML120C, strain ndi1, hits give low values 1.02 | S. cerevisiae deletion strains, locus YML124C, strain tub3, hits give low values 1 | S. cerevisiae deletion strains, locus YMR058W, strain fet3, hits give low values 1.02 | S. cerevisiae deletion strains, locus YMR078C, strain ctf18, hits give low values 0.985 | S. cerevisiae deletion strains, locus YMR125W, strain sto1, hits give low values 0.997 | S. cerevisiae deletion strains, locus YMR129W, hits give low values 1 | S. cerevisiae deletion strains, locus YMR205C, strain PFK2, hits give low values 0.999 | S. cerevisiae deletion strains, locus YMR223W, strain ubp8, hits give low values 0.99 | S. cerevisiae deletion strains, locus YMR231W, strain pep5, hits give low values 0.976 | S. cerevisiae deletion strains, locus YMR263W, strain SAP30, hits give low values 1.02 | S. cerevisiae deletion strains, locus YMR307W, strain GAS1, hits give low values 1.06 | S. cerevisiae deletion strains, locus YNL067W, strain RPL9B, hits give low values 1 | S. cerevisiae deletion strains, locus YNL071W, strain lat1, hits give low values 1.01 | S. cerevisiae deletion strains, locus YNL128W, strain TEP1, hits give low values 1.02 | S. cerevisiae deletion strains, locus YNL183C, strain NPR1, hits give low values 0.946 | S. cerevisiae deletion strains, locus YNL209W, strain ssb2, hits give low values 1.03 | S. cerevisiae deletion strains, locus YNL233W, strain BNI4, hits give low values 1.02 | S. cerevisiae deletion strains, locus YNL248C, strain rpa49, hits give low values 1.02 | S. cerevisiae deletion strains, locus YNL250W, strain rad50, hits give low values 1 | S. cerevisiae deletion strains, locus YNL271C, strain bni1, hits give low values 1 | S. cerevisiae deletion strains, locus YNL298W, strain CLA4, hits give low values 0.977 | S. cerevisiae deletion strains, locus YNL307C, strain MCK1, hits give low values 0.99 | S. cerevisiae deletion strains, locus YNL322C, strain KRE1 (second series), hits give low values 0.999 | S. cerevisiae deletion strains, locus YNR049C, strain mso1, hits give low values 0.999 | S. cerevisiae deletion strains, locus YNR052C, strain pop2, hits give low values 0.984 | S. cerevisiae deletion strains, locus YOL006C, strain TOP1, hits give low values 1.09 | S. cerevisiae deletion strains, locus YOL012C, strain htz1 0.886 | S. cerevisiae deletion strains, locus YOL147C, strain pex11, hits give low values 0.995 | S. cerevisiae deletion strains, locus YOR001W, strain rrp6, hits give low values 1.03 | S. cerevisiae deletion strains, locus YOR061W, strain CKA2, hits give low values 1.01 | S. cerevisiae deletion strains, locus YOR069W, strain VPS5, hits give low values 1.01 | S. cerevisiae deletion strains, locus YOR070C, strain gyp1, hits give low values 1.01 | S. cerevisiae deletion strains, locus YOR080W, strain dia2, hits give low values 1 | S. cerevisiae deletion strains, locus YOR083W, strain WHI5, hits give low values 1 | S. cerevisiae deletion strains, locus YOR106W, strain vam3, hits give low values 1.01 | S. cerevisiae deletion strains, locus YOR136W, strain idh2, hits give low values 0.989 | S. cerevisiae deletion strains, locus YOR144C, strain elg1, hits give low values 0.989 | S. cerevisiae deletion strains, locus YOR184W, strain ser1, hits give low values 1.01 | S. cerevisiae deletion strains, locus YOR231W, strain MKK1, hits give low values 0.998 | S. cerevisiae deletion strains, locus YOR265W, strain rbl2, hits give low values 1.02 | S. cerevisiae deletion strains, locus YOR270C, strain vph1, hits give low values 1.06 | S. cerevisiae deletion strains, locus YOR290C, strain snf2, hits give low values 1.01 | S. cerevisiae deletion strains, locus YOR316C, strain cot1, hits give low values 0.994 | S. cerevisiae deletion strains, locus YPL051W, strain arl3, hits give low values 1.05 | S. cerevisiae deletion strains, locus YPL078C, strain atp4, hits give low values 1.01 | S. cerevisiae deletion strains, locus YPL106C, strain sse1, hits give low values 1.04 | S. cerevisiae deletion strains, locus YPL240C, strain hsp82, hits give low values 1.01 | S. cerevisiae deletion strains, locus YPL241C, strain CIN2, hits give low values 1.01 | S. cerevisiae deletion strains, locus YPL256C, strain CLN2, hits give low values 0.984 | S. cerevisiae deletion strains, locus YPR119W, strain clb2, hits give low values 0.991 | S. cerevisiae deletion strains, locus YPR141C, strain kar3, hits give low values 1.01 | S. cerevisiae deletion strains, locus YPR163C, strain tif3, hits give low values 0.99 | S. cerevisiae deletion strains, locus YPR167C, strain met16, hits give low values 1 | S. cerevisiae deletion strains, strain wtn01, hits give low values 1.01 | S. cerevisiae strains, strain wild type, hits give low values 1.01
